Measurements reported in PubChem BioAssay (Tox21).
Inconclusive results are not listed. Activity calls are given as the source filed them. Unless noted, the call rests on the fitted dose curve; in most records, active means well fitted cell-killing curve with a large enough effect in the repeat runs; inconclusive means weak or mixed curves, or effect the other way; inactive means no such curve, though single readings can be large or run the other way.

Assay: qHTS assay to identify small molecule agonists of the vitamin D receptor (VDR) signaling pathway - cell viability counter screen (AID 743224); further: nearly all actives have a fitted effect of over 50% in size
Conditions: VDR-bla HEK293T viability, CellTiter-Glo luminescence, 16 h; series mostly up to 62.6 µM; activity change, negative = cytotoxicity: at the top concentration
Method in brief: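 VDR-bla cells were preincubated 4 h at 37C/5% CO2, then exposed to compounds for 16 h. After the 2 h room-temperature bla FRET read, CellTiter-Glo was added to the same wells and luminescence read after 30 min.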
On the % scale 0 is the no-effect control and ±100 the full control effect.

Row | SMILES | activity change, negative = cytotoxicity
1 | Cc1cc(C)cc([N+](=O)[O-])c1 | 11.3% [at 81.1 µM] (inactive)
2 | CCC(O)C(C)(C)C (stereo not drawn) | 3.61% [at 81.1 µM] (inactive)
3 | O=c1[nH]c(=O)c2[nH]c(=O)[nH]c2[nH]1 | -0.867% [at 13.2 µM] (inactive)
4 | CN(C)CCCNCCC#N | -0.245% (inactive)
5 | Cc1ccccc1OCC1CO1 (stereo not drawn) | 6.37% [at 81.1 µM] (inactive)
6 | CCCCCCCCCCCCCC(=O)OC | -1.38% (inactive)
7 | OC[C@@H](O)[C@H](O)[C@@H](O)[C@@H](O)CO | 16.4% (inactive)
8 | CC(C)COC(=O)CCCCC(=O)OCC(C)C | -0.499% (inactive)
9 | CCC1COC(=O)O1 (stereo not drawn) | -1.31% (inactive)
10 | CCS(=O)(=O)CCn1c([N+](=O)[O-])cnc1C | 5% (inactive)
11 | CCCCCCCCOC(C)=O | 17.9% (inactive)
12 | O=C(Nc1cccc(C2=NCCN2)c1)Nc1cccc(C2=NCCN2)c1 | 7.53% [at 29.1 µM] (inactive)
13 | CC(=O)OCC(=O)[C@@]1(O)[C@H](OC(C)=O)C[C@H]2[C@@H]3CCC4=CC(=O)C=C[C@]4(C)[C@@]3(F)[C@@H](O)C[C@@]21C | 15.2% (inactive)
14 | CNC(=O)C(c1ccccc1)c1ccccc1 | -3.29% (inactive)
15 | CC(CC(=O)O)CC(C)(C)C (stereo not drawn) | -1.21% (inactive)
16 | CCOc1ccc(NC(=O)OC(C)C)cc1OCC | 17.4% (inactive)

Row | SMILES | activity change, negative = cytotoxicity
17 | NS(=O)(=O)c1ccccc1OC(F)(F)F | 5.82% (inactive)
18 | CC(=O)c1ccc2c(c1)CCCC2 | -21.6% (inactive)
19 | CCC1Nc2cc(Cl)c(S(N)(=O)=O)cc2S(=O)(=O)N1 (stereo not drawn) | -21.1% (inactive)
20 | CCCCOC(=O)C(C)OC(=O)CCC (stereo not drawn) | 11.3% (inactive)
21 | CC1=NN(c2ccc(S(=O)(=O)O)cc2)C(=O)C1N=Nc1ccccc1 (stereo not drawn) | -13.6% (inactive)
22 | Nc1cc(Cl)cc(S(=O)(=O)O)c1O | 11.1% [at 81.1 µM] (inactive)
23 | O=C1OC(=O)c2cc(Oc3ccc4c(c3)C(=O)OC4=O)ccc21 | 5.63% (inactive)
24 | O=C(Oc1ccccc1C(=O)O)c1ccccc1O | 4.71% (inactive)
25 | O=C(O)c1ccc(OCCN2CCCCC2)cc1 | 7.75% (inactive)
26 | CC(C)CCO | 0.384% (inactive)
27 | COCCOCCOCCOC | -2.32% (inactive)
28 | CC(=O)OC(C(=O)c1ccccc1)c1ccccc1 (stereo not drawn) | 15.3% [at 81.1 µM] (inactive)
29 | N#CCCOCCOCCC#N | 8.37% (inactive)
30 | O=C(COCCOCCOCC(=O)Nc1c(I)cc(I)c(C(=O)O)c1I)Nc1c(I)cc(I)c(C(=O)O)c1I | 13% (inactive)
31 | C[CH2][Ge]([Cl])([CH2]C)[CH2]C | -0.193% [at 81.1 µM] (inactive)

Assay: qHTS assay to identify small molecule antagonists of the vitamin D receptor (VDR) signaling pathway - cell viability counter screen (AID 743225); further: nearly all actives have a fitted effect of over 50% in size
Conditions: VDR-bla HEK293T viability, CellTiter-Glo luminescence, 16 h; series mostly up to 61 µM; viability change, negative = cytotoxic: at the top concentration
Method in brief: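 Cytotoxicity counter screen read by CellTiter-Glo luminescence (30 min, room temperature) in the same wells as the VDR-bla antagonist readout. HEK 293T VDR-UAS-bla cells had 16 h at 37C with compound and 3 nM (final) 1-alpha,25-dihydroxyvitamin D3, then 2 h with FRET substrate.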

Row | SMILES | viability change, negative = cytotoxic
32 | Cc1cc(C)cc([N+](=O)[O-])c1 | 8.4% [at 78.8 µM] (inactive)
33 | COc1cc([N+](=O)[O-])ccc1N | -10.8% (inactive)
34 | CCC(O)C(C)(C)C (stereo not drawn) | 6.29% [at 78.8 µM] (inactive)
35 | OC(CCN1CCCCC1)(c1ccccc1)c1ccccc1 | 9.57% (inactive)
36 | Oc1ccccc1Cc1ccccc1O | -16% (inactive)
37 | O=c1[nH]c(=O)c2[nH]c(=O)[nH]c2[nH]1 | 18.1% [at 6.95 µM] (inactive)
38 | Cc1ccc2c(c1)c1c3n2CCNC3CCC1 (stereo not drawn) | 2.12% (inactive)
39 | C1=CCC(c2ccccc2)CC1 (stereo not drawn) | 0.0466% (inactive)
40 | Cc1ccccc1OCC1CO1 (stereo not drawn) | 3.45% [at 78.8 µM] (inactive)
41 | CCCCCCCCCCCCCC(=O)OC | 0.431% (inactive)
42 | OC[C@@H](O)[C@H](O)[C@@H](O)[C@@H](O)CO | 5.25% (inactive)
43 | CC(C)COC(=O)CCCCC(=O)OCC(C)C | 0.0209% (inactive)
44 | CCC1COC(=O)O1 (stereo not drawn) | 0.325% (inactive)
45 | CCS(=O)(=O)CCn1c([N+](=O)[O-])cnc1C | -19.6% (inactive)
46 | CCCCCC1Nc2cc(C(F)(F)F)c(S(N)(=O)=O)cc2S(=O)(=O)N1 (stereo not drawn) | 7.4% (inactive)
47 | CCCCCCCCOC(C)=O | 0.314% (inactive)
48 | CC(=O)OCC(=O)[C@@]1(O)[C@H](OC(C)=O)C[C@H]2[C@@H]3CCC4=CC(=O)C=C[C@]4(C)[C@@]3(F)[C@@H](O)C[C@@]21C | -0.912% (inactive)

Row | SMILES | viability change, negative = cytotoxic
49 | CNC(=O)C(c1ccccc1)c1ccccc1 | -39.4% (inactive)
50 | CC(CC(=O)O)CC(C)(C)C (stereo not drawn) | 0% (inactive)
51 | CCOc1ccc(NC(=O)OC(C)C)cc1OCC | 2.53% (inactive)
52 | CCC1Nc2cc(Cl)c(S(N)(=O)=O)cc2S(=O)(=O)N1 (stereo not drawn) | -5.1% (inactive)
53 | CCCCOC(=O)C(C)OC(=O)CCC (stereo not drawn) | 7.17% (inactive)
54 | CC1=NN(c2ccc(S(=O)(=O)O)cc2)C(=O)C1N=Nc1ccccc1 (stereo not drawn) | 0.285% (inactive)
55 | C=CCOCC(CO)(COCC=C)COCC=C | 0.888% (inactive)
56 | O=C1OC(=O)c2cc(Oc3ccc4c(c3)C(=O)OC4=O)ccc21 | 11.1% (inactive)
57 | O=C(Oc1ccccc1C(=O)O)c1ccccc1O | 3.14% (inactive)
58 | O=C(O)c1ccc(OCCN2CCCCC2)cc1 | -2.89% (inactive)
59 | CC(C)CCO | -1.02% (inactive)
60 | COCCOCCOCCOC | -10.3% (inactive)
61 | CC(=O)OC(C(=O)c1ccccc1)c1ccccc1 (stereo not drawn) | 6.35% [at 78.8 µM] (inactive)
62 | N#CCCOCCOCCC#N | 2.88% (inactive)
63 | O=C(COCCOCCOCC(=O)Nc1c(I)cc(I)c(C(=O)O)c1I)Nc1c(I)cc(I)c(C(=O)O)c1I | -14.8% (inactive)
64 | C[CH2][Ge]([Cl])([CH2]C)[CH2]C | 1.84% [at 78.8 µM] (inactive)

Assay: qHTS assay to identify small molecule agonists of the NFkB signaling pathway (AID 1159509; active means well fitted curve in the direction sought with a large enough effect in the signal ratio in the repeat runs, not every such curve was filed as active; the % refers to the signal ratio)
Conditions: NFkB-bla ME-180 cells, beta-lactamase FRET ratio, 5 h; series mostly up to 61 µM; activation: at the top concentration
Method in brief: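 After overnight attachment, reporter cells received test compounds, DMSO or positive controls and were incubated 5 hr at 37 C. FRET substrate was then added for 1.5 hr at room temperature before dual-emission fluorescence reading.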

Row | SMILES | activation
65 | Cc1cc(C)cc([N+](=O)[O-])c1 | -0.182% [at 78.8 µM] (inactive)
66 | COc1cc([N+](=O)[O-])ccc1N | -1.36% (inactive)
67 | CCC(O)C(C)(C)C (stereo not drawn) | 0.131% [at 78.8 µM] (inactive)
68 | OC(CCN1CCCCC1)(c1ccccc1)c1ccccc1 | 0.305% (inactive)
69 | Oc1ccccc1Cc1ccccc1O | 1.05% (inactive)
70 | O=c1[nH]c(=O)c2[nH]c(=O)[nH]c2[nH]1 | -0.0901% [at 6.95 µM] (inactive)
71 | Cc1ccc2c(c1)c1c3n2CCNC3CCC1 (stereo not drawn) | 0.613% (inactive)
72 | C1=CCC(c2ccccc2)CC1 (stereo not drawn) | -0.285% (inactive)
73 | Cc1ccccc1OCC1CO1 (stereo not drawn) | 0.187% [at 78.8 µM] (inactive)
74 | CCCCCCCCCCCCCC(=O)OC | 0.0583% (inactive)
75 | OC[C@@H](O)[C@H](O)[C@@H](O)[C@@H](O)CO | -0.522% (inactive)
76 | CC(C)COC(=O)CCCCC(=O)OCC(C)C | 0.296% (inactive)
77 | CCC1COC(=O)O1 (stereo not drawn) | -0.931% (inactive)
78 | CCS(=O)(=O)CCn1c([N+](=O)[O-])cnc1C | 0.114% (inactive)
79 | CCCCCC1Nc2cc(C(F)(F)F)c(S(N)(=O)=O)cc2S(=O)(=O)N1 (stereo not drawn) | 0.0868% (inactive)
80 | CCCCCCCCOC(C)=O | 0.533% (inactive)
81 | O=C(Nc1cccc(C2=NCCN2)c1)Nc1cccc(C2=NCCN2)c1 | -0.629% [at 28.5 µM] (inactive)

Row | SMILES | activation
82 | CNC(=O)C(c1ccccc1)c1ccccc1 | -0.617% (inactive)
83 | CC(CC(=O)O)CC(C)(C)C (stereo not drawn) | -0.398% (inactive)
84 | CCOc1ccc(NC(=O)OC(C)C)cc1OCC | -0.546% (inactive)
85 | CC(=O)c1ccc2c(c1)CCCC2 | -0.0378% (inactive)
86 | CCC1Nc2cc(Cl)c(S(N)(=O)=O)cc2S(=O)(=O)N1 (stereo not drawn) | -0.0501% (inactive)
87 | CCCCOC(=O)C(C)OC(=O)CCC (stereo not drawn) | -0.332% (inactive)
88 | CC1=NN(c2ccc(S(=O)(=O)O)cc2)C(=O)C1N=Nc1ccccc1 (stereo not drawn) | -0.232% (inactive)
89 | C=CCOCC(CO)(COCC=C)COCC=C | -0.273% (inactive)
90 | Nc1cc(Cl)cc(S(=O)(=O)O)c1O | -0.129% [at 78.8 µM] (inactive)
91 | O=C(Oc1ccccc1C(=O)O)c1ccccc1O | 0.132% (inactive)
92 | O=C(O)c1ccc(OCCN2CCCCC2)cc1 | 0.303% (inactive)
93 | CC(C)CCO | 0.127% (inactive)
94 | COCCOCCOCCOC | -0.702% (inactive)
95 | CC(=O)OC(C(=O)c1ccccc1)c1ccccc1 (stereo not drawn) | 0.0746% [at 78.8 µM] (inactive)
96 | N#CCCOCCOCCC#N | -0.105% (inactive)
97 | O=C(COCCOCCOCC(=O)Nc1c(I)cc(I)c(C(=O)O)c1I)Nc1c(I)cc(I)c(C(=O)O)c1I | -0.0484% (inactive)
98 | C[CH2][Ge]([Cl])([CH2]C)[CH2]C | -0.661% [at 78.8 µM] (inactive)
